Test results published in PubChem BioAssay (NCI).
This is part of a sample that, as a whole, favours compounds with a hit. Of some 79,000 tested, about 15% had one in any assay. The source made the active and inactive calls. No stated cut-off is given here; in the data, active means growth inhibition above about 70%; inactive means the rest.

Columns and labels:
[1] = NCI Yeast Anticancer Drug Screen. Data for the rad52 strain (AID 147);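 further: 0% = growth of vehicle-treated control cultures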; conditions: S. cerevisiae rad52 mutant growth inhibition, hits give high values
Outline: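 DNA repair-defective yeast; compound exposure; growth scored against vehicle controls.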

[2] = NCI Yeast Anticancer Drug Screen. Data for the wt1 strain (AID 149);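 further: 0% = growth of vehicle-treated wt1 cultures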; conditions: S. cerevisiae wt1 strain (SPY 50644) growth inhibition, hits give high values
Outline: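 wt1 yeast, compound-treated; % growth inhibition vs vehicle control.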

[3] = NCI Yeast Anticancer Drug Screen. Data for the rad50 strain (AID 155);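 further: 0% = growth of vehicle-only cultures of the same strain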; conditions: S. cerevisiae rad50 strain growth inhibition, hits give high values
Outline: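 Genetically altered yeast (DNA repair pathway); compound treatment; growth inhibition vs vehicle ctrl.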

[4] = NCI Yeast Anticancer Drug Screen. Data for the mec2-1 strain (AID 157); conditions: S. cerevisiae mec2-1 strain, hits give high values
Outline: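 Growth inhibition is read against vehicle-treated controls after compound exposure of the mec2-1 yeast strain, which is defective in DNA damage repair or cell cycle control.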

[5] = NCI Yeast Anticancer Drug Screen. Data for the rad14 strain (AID 159);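 further: 0% = growth of vehicle-treated control cultures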; conditions: S. cerevisiae rad14 strain growth inhibition, hits give high values
Outline: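 Test compounds were applied to a repair-deficient yeast strain. Its growth was then compared with that of cultures given vehicle alone, and inhibition was expressed relative to those controls.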

[6] = NCI Yeast Anticancer Drug Screen. Data for the sgs1 mgt1 strain (AID 161);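 further: 0% = growth of cultures given vehicle only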; conditions: S. cerevisiae sgs1 mgt1 strain, hits give high values
Outline: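 Yeast cells carrying a defined DNA-repair defect were exposed to test compounds. Growth inhibition was measured relative to vehicle-treated controls.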

[7] = NCI Yeast Anticancer Drug Screen. Data for the CLN2oe strain (AID 163);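 further: 0% = growth of vehicle-only control cultures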; conditions: S. cerevisiae CLN2oe strain, hits give high values
Outline: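 Compound-treated yeast; growth vs vehicle ctrl = % inhibition. Genetically altered strain (cell-cycle control).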

[8] = NCI Yeast Anticancer Drug Screen. Data for the cln2 rad14 strain (AID 165);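 further: 0% = growth equal to vehicle treated cultures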; conditions: S. cerevisiae cln2 rad14 strain, hits give high values
Outline: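 Growth inhibition, relative to vehicle-treated controls, is the read-out. The test organism is a yeast strain with defined genetic alterations, cln2 rad14.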

[9] = NCI Yeast Anticancer Drug Screen. Data for the bub3 strain (AID 167); conditions: S. cerevisiae bub3 mutant strain, hits give high values
Outline: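 Yeast carrying a defined mutation is treated with each compound, and growth is compared with that of vehicle-exposed cells to give inhibition.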

[10] = NCI Yeast Anticancer Drug Screen. Data for the wt2 strain (AID 169);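 further: 0% = growth of vehicle-treated yeast cultures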; conditions: S. cerevisiae wt2 strain growth inhibition, hits give high values
Outline: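 Compound exposure of yeast; growth compared with vehicle controls; inhibition reported.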

[11] = NCI Yeast Anticancer Drug Screen. Data for the mlh1 strain (AID 171);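 further: 0% = growth of vehicle-treated control cultures of the same strain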; conditions: S. cerevisiae mlh1 strain growth inhibition, hits give high values
Outline: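 Compounds are applied to a genetically altered yeast strain, and its growth is compared with that of vehicle-treated cultures to give percent inhibition.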

[12] = NCI Yeast Anticancer Drug Screen. Data for the sgs1 strain (AID 173);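 further: 0% = growth of vehicle-only control cultures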; conditions: S. cerevisiae sgs1 mutant, hits give high values
Outline: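 Compounds applied to genetically altered yeast; growth compared with vehicle-treated cultures to give % inhibition.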

[13] = NCI Yeast Anticancer Drug Screen. Data for the mlh1 rad18 strain (AID 175); conditions: S. cerevisiae mlh1 rad18 strain growth inhibition, hits give high values
Outline: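 Cells of a genetically altered yeast strain, deficient in DNA damage repair, were treated with compound. Their growth was then compared with that of vehicle-treated cultures to give inhibition.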

[14] = NCI Yeast Anticancer Drug Screen. Data for the rad18 strain (AID 177); conditions: S. cerevisiae rad18 mutant growth inhibition, hits give high values
Outline: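 Compounds are applied to a repair-deficient yeast strain, and growth is compared with that of vehicle-treated cultures to give percent inhibition.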

[15] = at 5.0 µM (retest, dose inferred, filed as 0.5)
[16] = at 50.0 µM (retest, dose inferred, filed as 5.0)

Measured: growth inhibition

Clc1nc(C(Cl)Cl)nc2sc3c(c12)CCCC3
inactive: [1]; at 1.2 µM 10% | [1]; at 3.7 µM 11% | [1]; at 11.0 µM 14% | [1]; at 33.0 µM 26% | [1]; at 100.0 µM 54% | [2]; at 1.2 µM 2% | [2]; at 3.7 µM 4% | [2]; at 11.0 µM 5% | [2]; at 33.0 µM 21% | [2]; at 100.0 µM 56% | [3]; at 1.2 µM 6% | [3]; at 3.7 µM -1% | [3]; [15] 28% | [3]; at 11.0 µM 1% | [3]; at 33.0 µM 31% | [3]; at 100.0 µM 53% | [4]; at 1.2 µM 11% | [4]; at 3.7 µM 9% | [4]; [15] 5% | [4]; at 11.0 µM 15% | [4]; at 33.0 µM 39% | [4]; at 100.0 µM 66% | [5]; at 1.2 µM 6% | [5]; at 3.7 µM 2% | [5]; at 11.0 µM 9% | [5]; at 33.0 µM 33% | [5]; at 100.0 µM 69% | [6]; [15] 5% | [6]; [16] 26% | [7]; at 1.2 µM 7% | [7]; at 3.7 µM 9% | [7]; at 11.0 µM 12% | [7]; at 33.0 µM 46% | [7]; at 100.0 µM 63% | [8]; [15] 32% | [9]; at 1.2 µM 5% | [9]; at 3.7 µM 3% | [9]; [15] 0% | [9]; at 11.0 µM 8% | [9]; at 33.0 µM 27% | [9]; at 100.0 µM 43% | [10]; at 1.2 µM 3% | [10]; at 3.7 µM 3% | [10]; at 11.0 µM 6% | [10]; at 33.0 µM 36% | [11]; at 1.2 µM 4% | [11]; at 3.7 µM 4% | [11]; at 11.0 µM 7% | [11]; at 33.0 µM 29% | [11]; at 100.0 µM 51% | [12]; at 1.2 µM 7% | [12]; at 3.7 µM 7% | [12]; at 11.0 µM 10% | [12]; at 33.0 µM 51% | [13]; [15] -1% | [14]; at 1.2 µM 12% | [14]; at 3.7 µM 13% | [14]; at 11.0 µM 21% | [14]; at 33.0 µM 35% | [14]; at 100.0 µM 58%
active: [3]; [16] 88% | [3]; at 50.0 µM 98.2% | [4]; [16] 80% | [4]; at 50.0 µM 89.3% | [6]; at 50.0 µM 97.7% | [8]; [16] 81% | [8]; at 50.0 µM 78.2% | [9]; [16] 96% | [9]; at 50.0 µM 92.1% | [10]; at 100.0 µM 73% | [12]; at 100.0 µM 78% | [13]; [16] 74% | [13]; at 50.0 µM 96.3%
